Laboratory results from PubChem BioAssay (EPA / NIEHS).
Results filed as inconclusive are left out. Active and inactive are the calls of the source. The calls were made as follows, unless noted: active = hit-call score of the fitted dose curve at least 0.9, where 1 is the maximum; inactive = score below 0.9.

What was measured:
[1] = target: Retinoic acid receptor RXR-alpha (Homo sapiens) (UniProt P19793); test: ATG_RXRa_TRANS: Attagene TRANS-FACTORIAL HepG2 Assay for human Retinoid X Receptor alpha (RXRa) (AID 2283012; active = hit-call score of the fitted dose curve at least 0.9, where 1 is the maximum)
Sequence of Retinoic acid receptor RXR-alpha (Homo sapiens) (P19793 whole entry, looked up, the tested form may be a part): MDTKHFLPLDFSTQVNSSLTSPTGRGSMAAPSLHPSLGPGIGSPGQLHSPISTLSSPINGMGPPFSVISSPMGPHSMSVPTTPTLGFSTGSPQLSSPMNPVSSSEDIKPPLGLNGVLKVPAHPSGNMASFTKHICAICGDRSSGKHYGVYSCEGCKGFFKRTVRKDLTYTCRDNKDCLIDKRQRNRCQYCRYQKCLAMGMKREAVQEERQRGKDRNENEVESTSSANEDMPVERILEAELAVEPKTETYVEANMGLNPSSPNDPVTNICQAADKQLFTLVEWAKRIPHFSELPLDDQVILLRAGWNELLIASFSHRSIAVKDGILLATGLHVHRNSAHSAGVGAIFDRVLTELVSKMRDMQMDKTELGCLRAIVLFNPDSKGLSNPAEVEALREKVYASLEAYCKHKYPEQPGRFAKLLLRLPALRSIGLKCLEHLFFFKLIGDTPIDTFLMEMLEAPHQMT
Procedure, shortened: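 Transient transfection of human HepG2 with multiple GAL4-UAS reporter constructs; 24 h compound exposure; total RNA isolated, reverse-transcribed, PCR-amplified, 6-FAM labelled, HpaI-cut, resolved by capillary electrophoresis. Positive-direction fit versus DMSO.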

[2] = target: human Retinoid X Receptor beta (RXRb), RXRB (gene 6257) (UniProt P28702); test: ATG_RXRb_TRANS: Attagene TRANS-FACTORIAL HepG2 Assay for human Retinoid X Receptor beta (RXRb) (AID 2283013; active = hit-call score of the fitted dose curve at least 0.9, where 1 is the maximum)
Sequence of human Retinoid X Receptor beta (RXRb), RXRB (gene 6257) (P28702 whole entry, looked up, the tested form may be a part): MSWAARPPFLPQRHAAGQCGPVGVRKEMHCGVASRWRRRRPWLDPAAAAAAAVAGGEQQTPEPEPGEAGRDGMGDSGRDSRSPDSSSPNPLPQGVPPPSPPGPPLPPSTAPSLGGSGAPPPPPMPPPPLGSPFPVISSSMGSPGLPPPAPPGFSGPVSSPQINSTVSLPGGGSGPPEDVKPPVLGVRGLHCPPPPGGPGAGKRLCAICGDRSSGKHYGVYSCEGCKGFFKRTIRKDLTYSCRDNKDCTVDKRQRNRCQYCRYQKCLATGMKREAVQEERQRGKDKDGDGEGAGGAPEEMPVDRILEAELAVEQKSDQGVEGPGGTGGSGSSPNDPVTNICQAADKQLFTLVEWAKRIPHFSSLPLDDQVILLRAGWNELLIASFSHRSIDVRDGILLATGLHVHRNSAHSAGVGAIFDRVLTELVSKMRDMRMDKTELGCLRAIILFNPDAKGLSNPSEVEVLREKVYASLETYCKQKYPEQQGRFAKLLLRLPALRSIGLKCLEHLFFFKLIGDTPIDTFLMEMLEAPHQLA
Procedure, shortened: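 Transfect HepG2 with GAL4-UAS multi-reporter constructs (chimeric NR-Gal4, TRANS format); dose compound 24 h; isolate RNA, RT-PCR, FAM primer extension, HpaI digest; quantify by capillary electrophoresis; positive direction vs DMSO.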

[3] = read-out: E-selectin (Homo sapiens) (UniProt P16581); test: BSK_3C_Eselectin: BioMAP Diversity Plus: 3C Assay for Eselectin Biomarker Activity (AID 2283015); conditions: primary human endothelial cells (HUVEC); actives raise or lower the signal;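 also: cell surface E-selectin protein quantified by ELISA 24 h after dosing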
Procedure, shortened: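 Endpoint derived by bidirectional fitting against DMSO vehicle; signal is ELISA-detected E-selectin from primary HUVEC at 24 h post-dosing, with parallel SRB staining (0.1% SRB, 560 nm) flagging cytotoxicity.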

[4] = read-out: Interleukin-1 alpha (IL1a), IL1A (gene 3552); test: BSK_BE3C_IL1a: BioMAP Diversity Plus: BE3C Assay for Interleukin-1 alpha (IL1a) Biomarker Activity (AID 2283016); conditions: primary human bronchial epithelial cells; actives raise or lower the signal
Procedure, shortened: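 BE3C primary human bronchial epithelium; cpd 24 h; IL-1a by ELISA; bidirectional fit vs DMSO; parallel SRB (0.1% SRB, 10% TCA fix, 560 nm) for cytotoxicity.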

[5] = read-out: Monocyte Chemoattractant Protein-1 (MCP1), CCL2 (gene 6347); test: BSK_3C_MCP1: BioMAP Diversity Plus: 3C Assay for Monocyte Chemoattractant Protein-1 (MCP1) Biomarker Activity (AID 2283017); conditions: primary human endothelial cells (HUVEC); actives raise or lower the signal
Procedure, shortened: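 Using human vascular primary endothelium, researchers measured MCP-1 by ELISA 24 h after treatment, with DMSO serving as negative control for bidirectional fitting.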

[6] = read-out: Monocyte Chemoattractant Protein-1 (MCP1), CCL2 (gene 6347); test: BSK_4H_MCP1: BioMAP Diversity Plus: 4H Assay for Monocyte Chemoattractant Protein-1 (MCP1) Biomarker Activity (AID 2283018); conditions: primary human endothelial cells (HUVEC); actives raise or lower the signal
Procedure, shortened: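 ELISA read-out of MCP-1 from human vascular endothelial primary cells taken at 24 hours after compound exposure. Activity was fitted in both directions relative to DMSO, which served as negative control.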

[7] = read-out: Human Leukocyte Antigen - DR isotype (HLADR), HLA-DRA (gene 3122); test: BSK_3C_HLADR: BioMAP Diversity Plus: 3C Assay for Human Leukocyte Antigen - DR isotype (HLADR) Biomarker Activity (AID 2283019); conditions: primary human endothelial cells (HUVEC); actives raise or lower the signal;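 as to outcome: ELISA of cell-surface HLA-DR on HUVEC 24 h after dosing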
Procedure, shortened: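 Compound added to primary HUVEC cultures, 24 h incubation, then HLA-DR determined by ELISA; endpoint derived by bidirectional fitting relative to DMSO negative control.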

[8] = read-out: Interleukin-8 (IL8), CXCL8 (gene 3576); test: BSK_3C_IL8: BioMAP Diversity Plus: 3C Assay for Interleukin-8 (IL8) Biomarker Activity (AID 2283020); conditions: primary human endothelial cells (HUVEC); actives raise or lower the signal
Procedure, shortened: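 ELISA read-out of IL-8 from human umbilical vein endothelium, measured 24 h after chemical dosing. Activity is expressed relative to DMSO negative control, with both increases and decreases fitted.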

[9] = read-out: Monokine induced gamma interferon (MIG), CXCL9 (gene 4283); test: BSK_3C_MIG: BioMAP Diversity Plus: 3C Assay for Monokine induced gamma interferon (MIG) Biomarker Activity (AID 2283021); conditions: primary human endothelial cells (HUVEC); actives raise or lower the signal
Procedure, shortened: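 Read-out is ELISA detection of MIG on human umbilical vein endothelial cells, taken 24 h after dosing. Gain or loss of signal was scored relative to DMSO controls using bidirectional curve fitting.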

[10] = BSK_3C_SRB: Viability Assessment in the BioMAP Diversity Plus: 3C Assay (AID 2283023); conditions: primary human endothelial cells (HUVEC);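 also: fitted both ways against DMSO so a hit may be signal rise or drop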
Procedure, shortened: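 Overt cytotoxicity is gauged in parallel confluent HUVEC cultures by SRB total-protein staining at the time of biomarker measurement, 24 h after dosing. Gain or loss of signal is fitted versus DMSO.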

[11] = read-out: Matrix Metallopeptidase 1 (MMP1), MMP1 (gene 4312); test: BSK_BE3C_MMP1: BioMAP Diversity Plus: BE3C Assay for Matrix Metallopeptidase 1 (MMP1) Biomarker Activity (AID 2283024); conditions: primary human bronchial epithelial cells; actives raise or lower the signal
Procedure, shortened: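 Human bronchial epithelial cells (BE3C system) exposed to compound for 24 h; MMP1 then quantified by ELISA. Activity was fitted in both directions relative to DMSO.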

[12] = BSK_3C_Vis: BioMAP Diversity Plus: 3C Assay for Morphology Visualization (AID 2283025); conditions: primary human endothelial cells (HUVEC);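 also: fitted both ways so gain or loss versus DMSO counts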;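 as to AC50: light microscopy image of cell morphology used as background control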
Procedure, shortened: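 Chemicals were added to primary human umbilical vein endothelium, cells were incubated 24 h, and morphology was then visualized by light microscopy. Gain or loss of signal was fitted bidirectionally relative to DMSO.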

[13] = read-out: Pselectin, SELP (gene 6403); test: BSK_4H_Pselectin: BioMAP Diversity Plus: 4H Assay for Pselectin Biomarker Activity (AID 2283026); conditions: primary human endothelial cells (HUVEC); actives raise or lower the signal
Procedure, shortened: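 ELISA read-out of P-selectin on human umbilical vein endothelium after 24 h of dosing. Values derive from bidirectional fitting relative to DMSO. Parallel SRB protein staining flagged overt cytotoxicity.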

[14] = BSK_4H_SRB: Viability Assessment in the BioMAP Diversity Plus: 4H Assay (AID 2283027); conditions: primary human endothelial cells (HUVEC);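 also: cells exposed to compound for 24 h before staining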
Procedure, shortened: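 Human umbilical vein endothelial cells were dosed with chemical and, after 24 h, fixed with 10% TCA, stained with 0.1% sulforhodamine B, and read at 560 nm to give total protein as a cytotoxicity measure. Bidirectional fitting relative to DMSO control.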

[15] = read-out: Thrombomodulin, THBD (gene 7056); test: BSK_3C_Thrombomodulin: BioMAP Diversity Plus: 3C Assay for Thrombomodulin Biomarker Activity (AID 2283029); conditions: primary human endothelial cells (HUVEC); actives raise or lower the signal
Procedure, shortened: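 Read-out is ELISA of thrombomodulin on human umbilical vein endothelium 24 h after chemical dosing. Gain or loss of signal is scored relative to DMSO. Overt cytotoxicity is checked in parallel cultures by sulforhodamine B staining.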

[16] = read-out: Urokinase-type plasminogen activator receptor (uPAR), PLAUR (gene 5329); test: BSK_4H_uPAR: BioMAP Diversity Plus: 4H Assay for Urokinase-type plasminogen activator receptor (uPAR) Biomarker Activity (AID 2283030); conditions: primary human endothelial cells (HUVEC); actives raise or lower the signal
Procedure, shortened: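 Endpoint derived via bidirectional curve fitting against DMSO baseline; readout was ELISA detection of uPAR on umbilical vein endothelial cells at 24 h post-treatment, with SRB-stained parallel cultures assessing cytotoxicity.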

[17] = read-out: Vascular endothelial growth factor receptor 2 (Homo sapiens) (UniProt P35968); test: BSK_4H_VEGFRII: BioMAP Diversity Plus: 4H Assay for Vascular endothelial growth factor receptor 2 (VEGFR2) Biomarker Activity (AID 2283031); conditions: primary human endothelial cells (HUVEC); actives raise or lower the signal
Procedure, shortened: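 In this multiplexed HUVEC system, biomarker ELISA was performed after 24 h chemical exposure. Parallel SRB staining (TCA fixation, 560 nm) tracked cytotoxicity; DMSO served as baseline.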

[18] = target: human Vitamin D Receptor (VDR), VDR (gene 7421) (UniProt P11473); test: ATG_VDR_TRANS: Attagene TRANS-FACTORIAL HepG2 Assay for human Vitamin D Receptor (VDR) (AID 2283022; active = hit-call score of the fitted dose curve at least 0.9, where 1 is the maximum)
Sequence of human Vitamin D Receptor (VDR), VDR (gene 7421) (P11473 whole entry, looked up): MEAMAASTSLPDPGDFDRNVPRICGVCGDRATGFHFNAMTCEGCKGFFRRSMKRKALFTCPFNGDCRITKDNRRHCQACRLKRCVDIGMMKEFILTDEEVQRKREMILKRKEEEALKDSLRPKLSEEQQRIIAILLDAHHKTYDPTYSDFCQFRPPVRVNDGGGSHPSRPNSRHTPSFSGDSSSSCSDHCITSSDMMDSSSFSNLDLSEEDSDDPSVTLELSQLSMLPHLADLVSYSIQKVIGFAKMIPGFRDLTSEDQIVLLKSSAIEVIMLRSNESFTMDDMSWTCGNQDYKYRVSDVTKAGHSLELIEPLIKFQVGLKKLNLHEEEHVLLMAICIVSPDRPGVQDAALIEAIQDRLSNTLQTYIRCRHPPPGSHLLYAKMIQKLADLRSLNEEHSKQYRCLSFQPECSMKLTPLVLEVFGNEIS
Procedure, shortened: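 Multiplexed TRANS reporter in HepG2; 24 h treatment; reporter mRNA by RT-PCR plus capillary electrophoresis; upregulation scored relative to DMSO.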

[19] = BSK_BE3C_SRB: Viability Assessment in the BioMAP Diversity Plus: BE3C Assay (AID 2283028); conditions: primary human bronchial epithelial cells
Procedure, shortened: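 SRB total-protein staining (0.1%, after TCA fixation) of chemically dosed human bronchial epithelial primary cells at 24 h; DMSO serves as the negative control for bidirectional curve fitting.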

Sequence of E-selectin (Homo sapiens) (P16581 whole entry, looked up): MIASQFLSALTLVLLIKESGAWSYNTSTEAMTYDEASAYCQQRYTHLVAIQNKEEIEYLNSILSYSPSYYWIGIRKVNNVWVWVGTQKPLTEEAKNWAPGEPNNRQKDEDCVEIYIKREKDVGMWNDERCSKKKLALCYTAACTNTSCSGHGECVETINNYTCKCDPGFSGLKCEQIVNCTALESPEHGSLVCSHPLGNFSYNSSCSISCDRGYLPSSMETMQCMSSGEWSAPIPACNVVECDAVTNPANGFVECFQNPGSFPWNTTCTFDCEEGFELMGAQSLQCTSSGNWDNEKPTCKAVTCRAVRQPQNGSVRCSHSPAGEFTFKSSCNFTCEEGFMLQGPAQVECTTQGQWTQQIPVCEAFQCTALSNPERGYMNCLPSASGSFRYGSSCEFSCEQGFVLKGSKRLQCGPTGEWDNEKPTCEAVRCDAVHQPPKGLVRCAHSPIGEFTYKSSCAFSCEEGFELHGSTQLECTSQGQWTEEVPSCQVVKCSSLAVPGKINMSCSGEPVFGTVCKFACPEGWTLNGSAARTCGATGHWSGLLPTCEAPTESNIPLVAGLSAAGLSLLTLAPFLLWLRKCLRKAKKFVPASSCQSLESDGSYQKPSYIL

With Cc1ccc(C(C)C)c(O)c1 the outcome [1] was “inactive”, the AC50 [2] was 40.6 µM (active) and the outcome [3] was “inactive”. The outcome [4] was “inactive”, the outcome [5] was “inactive” and the outcome [6] was “inactive”. The outcome [7] was “inactive”, the outcome [8] was “inactive” and the outcome [9] was “inactive”. For the same compound, the outcome [10] was “inactive”, the outcome [11] was “inactive” and the outcome [12] was “inactive”. For the same compound, the outcome [13] was “inactive”, the outcome [14] was “inactive” and the outcome [15] was “inactive”. For the same compound, the outcome [16] was “inactive” and the outcome [17] was “inactive”.

For CN1CCN(Cc2cc(-c3ccc4[nH]c(=O)oc4c3)co2)[C@@H](c2ccc(F)cc2)C1, the outcome [1] was “inactive”, the outcome [3] was “inactive” and the outcome [4] was “inactive”. For the same compound, the AC50 [5] was 17.6 µM (active), the AC50 [6] was 3.68 µM (active) and the AC50 [7] was 27.6 µM (active). The outcome [8] was “inactive”, the outcome [9] was “inactive” and the outcome [18] was “inactive”. The AC50 [10] was 28.2 µM (active), the outcome [11] was “inactive” and the AC50 [13] was 17.6 µM (active). The outcome [14] was “inactive”, the outcome [15] was “inactive” and the AC50 [16] was 11.3 µM (active). The outcome [17] was “inactive”.

In the case of O=C(OCCCCCOC(=O)c1ccccc1)c1ccccc1, the outcome [2] is reported as “inactive”, the outcome [3] is reported as “inactive” and the outcome [4] is reported as “inactive”. For the same compound, the outcome [5] was “inactive”, the outcome [6] was “inactive” and the outcome [7] was “inactive”. The outcome [8] was “inactive”, the outcome [9] was “inactive” and the outcome [10] was “inactive”. For the same compound, the outcome [11] was “inactive”, the outcome [12] was “inactive” and the outcome [13] was “inactive”. The outcome [14] was “inactive”, the outcome [19] was “inactive” and the outcome [15] was “inactive”. The outcome [16] was “inactive” and the outcome [17] was “inactive”.

For COC(=O)c1ccc(O)cc1, the AC50 [2] was 55.3 µM (active), the outcome [3] was “inactive” and the outcome [4] was “inactive”. For the same compound, the outcome [5] was “inactive”, the outcome [6] was “inactive” and the outcome [7] was “inactive”. For the same compound, the outcome [8] was “inactive”, the outcome [9] was “inactive” and the outcome [18] was “inactive”. The outcome [10] was “inactive”, the outcome [11] was “inactive” and the outcome [12] was “inactive”. The outcome [13] was “inactive”, the outcome [14] was “inactive” and the outcome [15] was “inactive”. For the same compound, the outcome [16] was “inactive” and the outcome [17] was “inactive”.

In the case of O=[N+]([O-])C(CO)(CO)CO, the outcome [3] is reported as “inactive”, the outcome [4] is reported as “inactive” and the outcome [5] is reported as “inactive”. For the same compound, the outcome [6] was “inactive”, the outcome [7] was “inactive” and the outcome [8] was “inactive”. The outcome [9] was “inactive”, the outcome [18] was “inactive” and the outcome [10] was “inactive”. For the same compound, the outcome [11] was “inactive”, the outcome [12] was “inactive” and the outcome [13] was “inactive”. The outcome [14] was “inactive”, the outcome [19] was “inactive” and the outcome [15] was “inactive”. For the same compound, the outcome [16] was “inactive” and the outcome [17] was “inactive”.

With Cc1ccc2ncccc2c1 the outcome [2] was “inactive”, the outcome [3] was “inactive” and the outcome [4] was “inactive”. For the same compound, the outcome [5] was “inactive”, the outcome [6] was “inactive” and the outcome [7] was “inactive”. For the same compound, the outcome [8] was “inactive”, the outcome [9] was “inactive” and the outcome [10] was “inactive”. The outcome [11] was “inactive”, the outcome [12] was “inactive” and the outcome [13] was “inactive”. For the same compound, the outcome [14] was “inactive”, the outcome [15] was “inactive” and the outcome [16] was “inactive”. The outcome [17] was “inactive”.

In the case of c1cc(-c2ccncc2)ccn1, the outcome [3] is reported as “inactive”, the outcome [4] is reported as “inactive” and the outcome [5] is reported as “inactive”. The outcome [6] was “inactive”, the outcome [7] was “inactive” and the outcome [8] was “inactive”. The outcome [9] was “inactive”, the outcome [18] was “inactive” and the outcome [10] was “inactive”. The outcome [11] was “inactive”, the AC50 [12] was 39 µM (active) and the outcome [13] was “inactive”. The outcome [14] was “inactive”, the outcome [15] was “inactive” and the outcome [16] was “inactive”. For the same compound, the outcome [17] was “inactive”.
